PubChem BioAssay (EPA / NIEHS)
The source made the active and inactive calls. The calls were made as follows: active = hit-call score of the fitted dose curve at least 0.9, where 1 is the maximum; inactive = score below 0.9.

Columns and labels:
Conditions in all cases: mRNA level, 48 h; actives raise or lower the signal
[1] = read-out: Cytochrome P450 7A1 (Homo sapiens) (UniProt P22680); assay: LTEA_HepaRG_CYP7A1: Life Technologies and Expression Analysis (LTEA) Assay for Cytochrome P450 7A1 (CYP7A1) using HepaRG (AID 2283496)
In short: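 HepaRG cells plated 48 h, then switched to serum-free induction medium and exposed in duplicate for 48 h to 8-point half-log series from 100 uM in 0.5% DMSO. CYP7A1 mRNA by qRT-PCR (TaqMan), normalized to ACTB/GAPDH/POLR2A; bidirectional fit versus DMSO.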

[2] = read-out: Glutathione S-Transferase (GSTA2), GSTA2 (gene 2939); assay: LTEA_HepaRG_GSTA2: Life Technologies and Expression Analysis (LTEA) Assay for Glutathione S-Transferase (GSTA2) using HepaRG (AID 2283497)
In short: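 Differentiated human HepaRG cells were exposed in duplicate for 48 h in serum-free induction medium, 8 points from 100 uM top in half-log steps, 0.5% DMSO. GSTA2 mRNA was measured by TaqMan qRT-PCR, normalized to ACTB, GAPDH and POLR2A; bidirectional fit versus DMSO.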

[3] = read-out: growth arrest and DNA damage 45 (GADD45G), GADD45G (gene 10912); assay: LTEA_HepaRG_GADD45G: Life Technologies and Expression Analysis (LTEA) Assay for growth arrest and DNA damage 45 (GADD45G) using HepaRG (AID 2283499)
In short: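 GADD45G transcript level by qRT-PCR (housekeeping-normalized: ACTB, GAPDH, POLR2A) after 48 h chemical treatment of a single HepaRG lot in serum-free induction medium; eight-point half-log series up to 100 uM in 0.5% DMSO, duplicates, up- or down-regulation scored.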

[4] = read-out: Glutamate-cysteine ligase regulatory (GCLM), GCLM (gene 2730); assay: LTEA_HepaRG_GCLM: Life Technologies and Expression Analysis (LTEA) Assay for Glutamate-cysteine ligase regulatory (GCLM) using HepaRG (AID 2283500)
In short: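 Differentiated HepaRG cells exposed 48 h in serum-free induction medium to eight half-log concentrations up to 100 uM (0.5% DMSO). GCLM mRNA by TaqMan qRT-PCR, normalized to ACTB, GAPDH and POLR2A; bidirectional fit versus DMSO.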

[5] = read-out: Heat shock 70 kDa protein 1 (HSPA1A), gene 3303; assay: LTEA_HepaRG_HSPA1A: Life Technologies and Expression Analysis (LTEA) Assay for Heat shock 70 kDa protein 1 (HSPA1A) using HepaRG (AID 2283502)
In short: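 Human HepaRG cells in serum-free induction medium were exposed in duplicate for 48 h to 8 half-log concentrations, highest 100 uM, in 0.5% DMSO. HSPA1A mRNA read by TaqMan qRT-PCR, normalized to ACTB, GAPDH, POLR2A, fitted bidirectionally against DMSO.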

[6] = read-out: Hypoxia-inducible factor 1-alpha (Homo sapiens) (UniProt Q16665); assay: LTEA_HepaRG_HIF1A: Life Technologies and Expression Analysis (LTEA) Assay for Hypoxia-inducible factor 1 (HIF1A) Trancription factor using HepaRG (AID 2283503)
In short: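 Differentiated HepaRG cells in serum-free induction medium exposed 48 h, in duplicate, to 8-point half-log series from 100 uM in 0.5% DMSO. HIF1A mRNA measured by TaqMan qRT-PCR, normalized to ACTB/GAPDH/POLR2A, fitted bidirectionally versus DMSO.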

[7] = read-out: 3-Hydroxy-3-Methylglutaryl-CoA Synthase 2 (HMGCS2), HMGCS2 (gene 3158); assay: LTEA_HepaRG_HMGCS2: Life Technologies and Expression Analysis (LTEA) Assay for 3-Hydroxy-3-Methylglutaryl-CoA Synthase 2 (HMGCS2) using HepaRG (AID 2283504)
In short: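 Readout is HMGCS2 transcript by qRT-PCR, housekeeping-normalised (ACTB/GAPDH/POLR2A) and fitted bidirectionally against 0.5% DMSO. Differentiated HepaRG cells received chemicals 48 h, duplicate wells, eight half-log concentrations topping at 100 uM.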

HGF (gene 3082) = assay: LTEA_HepaRG_HGF: Life Technologies and Expression Analysis (LTEA) Assay for Hepatocyte Growth Facto (HGF) using HepaRG (AID 2283505)
In short: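 HGF transcript was quantified by TaqMan qRT-PCR against three housekeeping genes after 48 h treatment of HepaRG cells. Exposure ran in duplicate over eight half-log steps topping at 100 uM in 0.5% DMSO vehicle.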

[8] = read-out: Insulin Like Growth Factor 1 (IGF1), IGF1 (gene 3479); assay: LTEA_HepaRG_IGF1: Life Technologies and Expression Analysis (LTEA) Assay for Insulin Like Growth Factor 1 (IGF1) using HepaRG (AID 2283506)
In short: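 Differentiated HepaRG cells in serum-free induction medium, exposed 48 h in duplicate to 8 half-log concentrations up to 100 uM in 0.5% DMSO. IGF1 mRNA by Fluidigm qRT-PCR, normalised to ACTB, GAPDH and POLR2A.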

[9] = read-out: Intercellular Adhesion Molecule 1 (ICAM1), ICAM1 (gene 3383); assay: LTEA_HepaRG_ICAM1: Life Technologies and Expression Analysis (LTEA) Assay for Intercellular Adhesion Molecule 1 (ICAM1) using HepaRG (AID 2283507)
In short: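 ICAM1 transcript levels measured by qRT-PCR, normalized to three housekeeping genes (ACTB, GAPDH, POLR2A), after 48 h chemical exposure of HepaRG cells. Duplicate eight-point half-log series from 100 uM in 0.5% DMSO; gain or loss fitted against vehicle.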

[10] = read-out: Insulin-like growth factor-binding protein 1 (IGFBP1), IGFBP1 (gene 3484); assay: LTEA_HepaRG_IGFBP1: Life Technologies and Expression Analysis (LTEA) Assay for Insulin-like growth factor-binding protein 1 (IGFBP1) using HepaRG (AID 2283508)
In short: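 Read-out is qRT-PCR transcript level normalized to three housekeeping genes, fitted in both directions against 0.5% DMSO. Differentiated HepaRG cells received eight half-log concentrations (top 100 uM) in duplicate for 48 h in serum-free induction medium.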

[11] = read-out: Interleukin 6 (IL6), IL6 (gene 3569); assay: LTEA_HepaRG_IL6: Life Technologies and Expression Analysis (LTEA) Assay for Interleukin 6 (IL6) using HepaRG (AID 2283509)
In short: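 HepaRG cells exposed in duplicate for 48 h to eight half-log concentrations, top 100 uM, in 0.5% DMSO serum-free induction medium. mRNA measured by qRT-PCR, normalized to ACTB, GAPDH and POLR2A. Bidirectional fit versus DMSO.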

[12] = read-out: Interleukin 6 Receptor (IL6R), IL6R (gene 3570); assay: LTEA_HepaRG_IL6R: Life Technologies and Expression Analysis (LTEA) Assay for Interleukin 6 Receptor (IL6R) using HepaRG (AID 2283510)
In short: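 Differentiated HepaRG cells, plated 48 h, then exposed in duplicate for 48 h in serum-free induction medium to 8 half-log concentrations (top 100 uM, 0.5% DMSO). IL6R mRNA measured by TaqMan qRT-PCR, normalized to ACTB/GAPDH/POLR2A; bidirectional fit vs DMSO.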

[13] = read-out: Potassium channel subfamily K member 1 (KCNK1), KCNK1 (gene 3775); assay: LTEA_HepaRG_KCNK1: Life Technologies and Expression Analysis (LTEA) Assay for Potassium channel subfamily K member 1 (KCNK1) using HepaRG (AID 2283511)
In short: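 Differentiated HepaRG cells, 48 h exposure in serum-free induction medium with 0.5% DMSO; 8 concentrations, half-log from 100 uM, duplicate. KCNK1 mRNA by qRT-PCR, normalized to ACTB, GAPDH, POLR2A; bidirectional fit vs DMSO.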

[14] = read-out: Keratin 19 (KRT19), KRT19 (gene 3880); assay: LTEA_HepaRG_KRT19: Life Technologies and Expression Analysis (LTEA) Assay for Keratin 19 (KRT19) using HepaRG (AID 2283512)
In short: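 KRT19 transcript measured by TaqMan qRT-PCR, referenced to three housekeeping genes, after HepaRG cells received test chemicals for 48 h. Eight half-log concentrations, top 100 uM, 0.5% DMSO vehicle; increases and decreases both fitted.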

[15] = read-out: JUN Transcription Factor, JUN (gene 3725); assay: LTEA_HepaRG_JUN: Life Technologies and Expression Analysis (LTEA) Assay for JUN Transcription Factor using HepaRG (AID 2283513)
In short: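 HepaRG cells, 48 h post-plating, exposed 48 h in serum-free induction medium to 8-point half-log series (top 100 uM, 0.5% DMSO), duplicate; mRNA by qRT-PCR (TaqMan, Fluidigm), normalized to ACTB/GAPDH/POLR2A; bidirectional fit vs DMSO.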

[16] = read-out: Lipase C (LIPC), LIPC (gene 3990); assay: LTEA_HepaRG_LIPC: Life Technologies and Expression Analysis (LTEA) Assay for Lipase C (LIPC) using HepaRG (AID 2283514)
In short: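 HepaRG cells, 48 h after plating, treated in duplicate for 48 h in serum-free induction medium over 8 half-log concentrations from 100 uM, 0.5% DMSO. LIPC mRNA by TaqMan qRT-PCR normalized to ACTB/GAPDH/POLR2A; bidirectional fit versus DMSO.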

[17] = read-out: Lipoprotein lipase (LPL), LPL (gene 4023); assay: LTEA_HepaRG_LPL: Life Technologies and Expression Analysis (LTEA) Assay for Lipoprotein lipase (LPL) using HepaRG (AID 2283515)
In short: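 Differentiated HepaRG cells, plated 48 h, then exposed 48 h in serum-free induction medium to 8 concentrations (top 100 uM, half-log steps) in 0.5% DMSO, duplicate. LPL mRNA measured by qRT-PCR, normalized to ACTB, GAPDH and POLR2A.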

[18] = read-out: Glutamate-cysteine ligase catalytic (GCLC), GCLC (gene 2729); assay: LTEA_HepaRG_GCLC: Life Technologies and Expression Analysis (LTEA) Assay for Glutamate-cysteine ligase catalytic (GCLC) using HepaRG (AID 2283498)
In short: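 Differentiated HepaRG cells exposed 48 h in serum-free induction medium, eight-point half-log series topping at 100 uM in 0.5% DMSO, duplicates. GCLC mRNA by qRT-PCR normalized to ACTB, GAPDH and POLR2A, fitted bidirectionally versus DMSO.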

Measured: outcome

Hypoxia-inducible factor 1-alpha (Homo sapiens), sequence (Q16665 whole entry, looked up): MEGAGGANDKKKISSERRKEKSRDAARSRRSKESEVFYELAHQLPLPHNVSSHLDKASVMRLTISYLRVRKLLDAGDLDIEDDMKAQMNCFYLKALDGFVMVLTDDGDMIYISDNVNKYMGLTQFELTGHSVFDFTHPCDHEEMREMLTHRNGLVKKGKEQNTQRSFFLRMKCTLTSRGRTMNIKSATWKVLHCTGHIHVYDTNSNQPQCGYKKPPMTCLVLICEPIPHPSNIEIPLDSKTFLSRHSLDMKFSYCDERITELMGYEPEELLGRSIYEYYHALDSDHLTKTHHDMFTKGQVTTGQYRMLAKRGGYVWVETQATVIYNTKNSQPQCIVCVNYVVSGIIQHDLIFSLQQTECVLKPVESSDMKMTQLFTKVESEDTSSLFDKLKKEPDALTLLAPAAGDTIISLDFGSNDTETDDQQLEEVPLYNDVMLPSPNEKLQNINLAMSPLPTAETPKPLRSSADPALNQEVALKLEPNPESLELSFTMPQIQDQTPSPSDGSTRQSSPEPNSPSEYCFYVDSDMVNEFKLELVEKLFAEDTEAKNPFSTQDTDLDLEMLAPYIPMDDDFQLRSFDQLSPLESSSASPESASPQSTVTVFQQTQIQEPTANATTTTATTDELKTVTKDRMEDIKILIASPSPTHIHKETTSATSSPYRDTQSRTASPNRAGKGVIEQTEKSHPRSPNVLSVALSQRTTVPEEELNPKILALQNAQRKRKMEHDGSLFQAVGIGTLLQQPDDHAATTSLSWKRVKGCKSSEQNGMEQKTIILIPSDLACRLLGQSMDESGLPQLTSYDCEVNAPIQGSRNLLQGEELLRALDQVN

OC(Cn1cncn1)(Cn1cncn1)c1ccc(F)cc1F
not listed: [18]
inactive: all other assays above

OC[C@H]1O[C@@](CO)(O[C@H]2O[C@H](CO)[C@@H](O)[C@H](O)[C@H]2O)[C@@H](O)[C@@H]1O
not listed: [11] | [18]
inactive: all other assays above

CCCCCCCCCC
not listed: [11] | [18]
inactive: all other assays above

CCCCCCCC1CCC(=O)O1 (stereo not drawn)
not listed: [1] | HGF (gene 3082) | [11]
inactive: all other assays above
